Consider 35 compounds from PubChem BioAssay (NCATS).

SMILES strings stand for the structures. Inconclusive results are not listed. A structure can be active in one record and inactive in another. The source made the active and inactive calls. The call rests on the fitted dose curve; in most records, active means well fitted curve in the direction sought with a large enough effect; inconclusive means small, poorly fitted or top-dose-only effect, or another doubt; inactive means no such curve, though single readings can be large; an effect the other way counts as inactive or inconclusive.
On the % scale 0 is the no-effect control and ±100 the full control effect.

Sequence of Glutathione peroxidase 1 (Homo sapiens) (P07203 whole entry, looked up): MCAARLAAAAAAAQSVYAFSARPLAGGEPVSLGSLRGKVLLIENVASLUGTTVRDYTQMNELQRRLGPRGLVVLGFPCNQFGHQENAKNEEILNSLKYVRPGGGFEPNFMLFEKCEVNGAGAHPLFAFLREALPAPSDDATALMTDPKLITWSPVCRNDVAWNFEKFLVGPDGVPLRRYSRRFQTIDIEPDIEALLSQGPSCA
Sequence of Phospholipid hydroperoxide glutathione peroxidase GPX4 (Homo sapiens) (P36969 whole entry, looked up): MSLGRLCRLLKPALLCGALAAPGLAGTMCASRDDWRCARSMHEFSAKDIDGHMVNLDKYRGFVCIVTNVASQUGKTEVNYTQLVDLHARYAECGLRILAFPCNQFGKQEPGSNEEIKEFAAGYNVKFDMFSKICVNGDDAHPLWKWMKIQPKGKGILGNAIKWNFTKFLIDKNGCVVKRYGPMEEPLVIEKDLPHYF
Sequence of Rap guanine nucleotide exchange factor 4 (Homo sapiens) (Q8WZA2 whole entry, looked up): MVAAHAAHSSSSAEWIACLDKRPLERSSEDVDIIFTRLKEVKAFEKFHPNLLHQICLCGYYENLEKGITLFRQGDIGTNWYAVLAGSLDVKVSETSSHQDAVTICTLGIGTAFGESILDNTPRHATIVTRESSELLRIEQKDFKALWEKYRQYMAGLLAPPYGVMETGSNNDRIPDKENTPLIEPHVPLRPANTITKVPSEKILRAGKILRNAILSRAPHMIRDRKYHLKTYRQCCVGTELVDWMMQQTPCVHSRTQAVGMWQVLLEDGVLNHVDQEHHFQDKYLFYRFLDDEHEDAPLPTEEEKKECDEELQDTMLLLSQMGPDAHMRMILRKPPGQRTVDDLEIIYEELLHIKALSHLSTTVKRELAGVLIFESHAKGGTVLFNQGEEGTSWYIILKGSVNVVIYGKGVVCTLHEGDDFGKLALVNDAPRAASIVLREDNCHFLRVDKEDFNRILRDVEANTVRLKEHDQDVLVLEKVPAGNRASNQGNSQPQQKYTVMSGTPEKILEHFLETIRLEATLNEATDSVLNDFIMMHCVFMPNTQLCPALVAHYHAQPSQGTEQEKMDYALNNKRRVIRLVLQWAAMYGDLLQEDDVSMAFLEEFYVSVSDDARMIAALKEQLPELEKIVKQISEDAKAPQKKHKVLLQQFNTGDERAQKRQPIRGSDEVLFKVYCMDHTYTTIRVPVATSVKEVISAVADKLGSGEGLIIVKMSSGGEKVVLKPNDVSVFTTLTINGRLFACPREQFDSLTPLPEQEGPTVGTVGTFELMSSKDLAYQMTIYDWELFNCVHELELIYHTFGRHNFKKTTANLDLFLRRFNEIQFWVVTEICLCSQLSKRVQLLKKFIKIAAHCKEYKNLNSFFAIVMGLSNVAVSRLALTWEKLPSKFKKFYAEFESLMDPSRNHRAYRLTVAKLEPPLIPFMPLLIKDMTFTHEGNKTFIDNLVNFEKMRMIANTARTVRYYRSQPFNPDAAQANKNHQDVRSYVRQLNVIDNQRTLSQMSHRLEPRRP

One test has as its target Rap guanine nucleotide exchange factor 4 (Homo sapiens) (UniProt Q8WZA2). Briefly: Confirmatory qHTS for agonist of cAMP-regulated guanine nucleotide exchange factor 4 (EPAC2) (AID 1645884).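 Further: nucleotide exchange releases bodipy-GDP from Rap1 and this lowers its fluorescence; nearly all actives have a fitted effect of over 65% in size.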 The settings on record: EPAC2 GEF activity, Rap1B-BODIPY-GDP fluorescence, percent relative to cAMP agonist control; series mostly up to 154 µM; activation: at the top concentration.
`CO[C@H]1C=CO[C@@]2(C)Oc3c(C)c(O)c4c(O)c(c(/C=N/N5CCN(C)CC5)c(O)c4c3C2=O)NC(=O)/C(C)=C\C=C[C@H](C)[C@H](O)[C@@H](C)[C@@H](O)[C@@H](C)[C@H](OC(C)=O)[C@@H]1C`: the “activation” value is 11.1% (inactive).

Take `CCc1oc2ccccc2c1C(=O)c1cc(Br)c(O)c(Br)c1`: the compound was classed as inactive.

Regarding `CC(C)=CCOc1ccc(/C=C/C(=O)c2ccc(OCC=C(C)C)cc2OCC(=O)O)cc1`, the “activation” value was -12.1% (inactive).

With `COc1ccc(C(=O)c2ccccc2)c(O)c1`, the “activation” value was 5.24% (inactive).

As to `CCc1oc2ccccc2c1C(=O)c1cc(I)c(O)c(I)c1`, the “activation” value is 10.1% (inactive).

For `CC1(COc2ccc(CC3SC(=O)NC3=O)cc2)CCCCC1` (centres undefined), the “activation” value is -34% (inactive).

For another test the target is unchanged. Briefly: Confirmatory qHTS for antagonist of cAMP-regulated guanine nucleotide exchange factor 4 (EPAC2) (AID 1645885). Further: nearly all actives have a fitted effect of over 25% in size. Further: potency means the concentration at half of the fitted maximal effect. As to conditions: EPAC2 Rap1B-BODIPY-GDP exchange fluorescence, biochemical; series mostly up to 114 µM; activity change, negative = inhibition: at the top concentration.
As for `Oc1ccc(Cl)cc1Cc1cc(Cl)ccc1O`, the Potency was 35 µM (active).

As for `CO[C@H]1C=CO[C@@]2(C)Oc3c(C)c(O)c4c(O)c(c(/C=N/N5CCN(C)CC5)c(O)c4c3C2=O)NC(=O)/C(C)=C\C=C[C@H](C)[C@H](O)[C@@H](C)[C@@H](O)[C@@H](C)[C@H](OC(C)=O)[C@@H]1C`, the Potency is 44.1 µM (active).

As to `CCc1oc2ccccc2c1C(=O)c1cc(Br)c(O)c(Br)c1`, the Potency was 27.8 µM (active) and the activity change, negative = inhibition is -17.2% [at 12.7 µM] (inactive).

Consider `CC(C)=CCOc1ccc(/C=C/C(=O)c2ccc(OCC=C(C)C)cc2OCC(=O)O)cc1`, for which the Potency was 39.3 µM (active).

With `COc1ccc(C(=O)c2ccccc2)c(O)c1`, the Potency was 31.2 µM (active).

In the case of `CCc1oc2ccccc2c1C(=O)c1cc(I)c(O)c(I)c1`, the Potency was 27.8 µM (active).

As to `CC1(COc2ccc(CC3SC(=O)NC3=O)cc2)CCCCC1` (centres undefined), the Potency was 44.1 µM (active).

System in a further test: not listed separately
In words: NCATS anti-infectives library activity on HEK293 viability as a counter-qHTS vs the C. elegans viability qHTS (AID 1745854). As to conditions: HEK293 viability counter-screen; series mostly up to 41.8 µM; activity change, negative = cytotoxicity: at the top concentration. The essentials:
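HEK293 cells, 1500 per well, exposed 24 hr at 37C in 5% CO2 to compounds in a 1:5 titration, up to 41.7 uM final. Viability read as CellTiter-Glo luminescence after 10 min at room temperature.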
Consider `C=C[C@H]1CN2CC[C@H]1C[C@@H]2[C@@H](O)c1ccnc2ccc(OC)cc12`, for which the “activity change, negative = cytotoxicity” value is -5.24% (inactive).

`C[C@H]1[C@H]2CC[C@H]3[C@@H]4CC=C5C[C@@H](N(C)C)CC[C@]5(C)[C@H]4CC[C@]23CN1C`: the activity change, negative = cytotoxicity was -25.4% [at 8.35 µM] (inactive).

Take `OC[C@H]1O[C@@H](Oc2ccc(O)cc2)[C@H](O)[C@@H](O)[C@@H]1O`: the “activity change, negative = cytotoxicity” value is 5.69% [at 83.3 µM] (inactive).

A further test has as its target Glutathione peroxidase 1 (Homo sapiens) (UniProt P07203). Briefly: Primary qHTS Assay for Inhibitors of Recombinant Selenoprotein Glutathione Peroxidase 1 (GPX1) (AID 1845191). Further: nearly all actives have a fitted effect of over 65% in size. Further: potency means the concentration at half of the fitted maximal effect. As to conditions: recombinant GPX1, GR-coupled NADPH fluorescence, 15 min; series mostly up to 48.8 µM; activity, negative = inhibition: at the top concentration. The essentials: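 10 nM GPX1 + cpd, 30 min RT; start w/ 1 mM GSH, 0.5 mM cumene hydroperoxide, 0.5 mM NADPH, 100 nM GR, 0.01% BSA; buffer 50 mM Tris-HCl pH 7.5, 2 mM EDTA, 150 mM NaCl; Fl 340/450, 0 & 15 min.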
On to `CCCCCCCCCCCCOCCOCCOCCOCCOCCOCCOCCOCCOCCO`, for which the result was inactive.

`CO[C@H]1C=CO[C@@]2(C)Oc3c(C)c(O)c4c(O)c(c(/C=N/N5CCN(C)CC5)c(O)c4c3C2=O)NC(=O)/C(C)=C\C=C[C@H](C)[C@H](O)[C@@H](C)[C@@H](O)[C@@H](C)[C@H](OC(C)=O)[C@@H]1C`: the “activity, negative = inhibition” value was -12.3% (inactive).

Regarding `CC(=O)O[C@H]1C[C@@H]2CC[C@@H]3[C@H](CC[C@@]4(C)[C@H]3C[C@H]([N+]3(C)CCCCC3)[C@@H]4OC(C)=O)[C@@]2(C)C[C@@H]1N1CCCCC1`, the outcome was inactive.

In the case of `C[C@H]1O[C@@H](O[C@H]2CC[C@@]3(C)[C@H](CC[C@@H]4[C@@H]3C[C@@H](O)[C@]3(C)[C@@H](C5=CC(=O)OC5)CC[C@]43O)C2)C[C@H](O)[C@@H]1O[C@H]1C[C@H](O)[C@H](O[C@H]2C[C@H](O)[C@H](O[C@@H]3O[C@H](CO)[C@@H](O)[C@H](O)[C@H]3O)[C@@H](C)O2)[C@@H](C)O1`, the result was inactive.

`CCN1CCN(C(=O)N[C@@H](C(=O)N[C@@H]2C(=O)N3C(C(=O)O)=C(CSc4nnnn4C)CS[C@H]23)c2ccc(O)cc2)C(=O)C1=O`: the Potency was 11.4 µM (active).

For the compound `O=S(=O)(O)c1ccc(O)cc1`, the “activity, negative = inhibition” value is -14.1% (inactive).

In the case of `N[C@H](C(=O)O)[C@@H](O)c1ccc(O)c(O)c1`, the “activity, negative = inhibition” value was -13% (inactive).

`C[C@@H](O)[C@H]1C(=O)N2C(C(=O)O)=C(S[C@@H]3CN[C@H](CNS(N)(=O)=O)C3)[C@H](C)[C@H]12`: the Potency result was “inactive”.

On to `C=C[C@H]1CN2CC[C@H]1C[C@@H]2[C@@H](O)c1ccnc2ccc(OC)cc12`, for which the Potency result is “inactive”.

`COc1ccc(CN(CCN(C)C)c2ncccn2)cc1`: the “activity, negative = inhibition” value was -9.88% (inactive).

For `OC[C@H]1O[C@@H](Oc2ccc(O)cc2)[C@H](O)[C@@H](O)[C@@H]1O`, the “activity, negative = inhibition” value was -14.7% (inactive).

On to `NS(=O)(=O)Cc1noc2ccccc12`, for which the “activity, negative = inhibition” value is -4.71% (inactive).

Consider `CCN[C@@H]1C[C@H](N)[C@@H](OC2OC(CN)=CCC2N)[C@H](O)[C@H]1O[C@H]1OC[C@](C)(O)[C@H](NC)[C@H]1O` (some centres undefined), for which the outcome was “inactive [at 0.4 µM]”.

`CCc1oc2ccccc2c1C(=O)c1cc(I)c(O)c(I)c1`: the “activity, negative = inhibition” value was -11.1% (inactive).

As for `CCc1ccc(C(=O)C(C)CN2CCCCC2)cc1` (centres undefined), the “activity, negative = inhibition” value is -11.6% (inactive).

The next test deals with Phospholipid hydroperoxide glutathione peroxidase GPX4 (Homo sapiens) (UniProt P36969). Briefly: Primary qHTS Assay for Inhibitors of Recombinant Selenoprotein Glutathione Peroxidase 4 (GPX4) (AID 1845192). Further: nearly all actives have a fitted effect of over 65% in size. Further: potency means the concentration at half of the fitted maximal effect. As to conditions: recombinant GPX4, GR-coupled NADPH fluorescence, 15 min; series mostly up to 50 µM; activity change, negative = inhibition: at the top concentration. Summed up:
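NADPH consumption, followed by fluorescence at 340/450 nm between 0 and 15 min, reports GPX4 activity via coupled glutathione reductase (100 nM). Enzyme 200 nM was pre-exposed to compound 30 min; 0.5 mM cumene hydroperoxide and 1 mM GSH served as substrates.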
For `Clc1cccc(C(c2ccc3nc[nH]c3c2)n2ccnc2)c1` (centres undefined), the Potency entry was “inactive”.

As for `NS(=O)(=O)c1ccc(Cl)c(S(N)(=O)=O)c1`, the outcome was inactive.

Consider `Oc1ccc(Cl)cc1Cc1cc(Cl)ccc1O`, for which the “activity change, negative = inhibition” value is -6.91% (inactive).

Turning to `CN(C)CCN1C(=O)c2ccccc2N(C)c2ccccc21`, the “activity change, negative = inhibition” value is -4.71% (inactive).

On to `Cn1c(=O)c2[nH]c(Br)nc2n(C)c1=O`, for which the result was inactive.

Consider `CO[C@H]1C=CO[C@@]2(C)Oc3c(C)c(O)c4c(O)c(c(/C=N/N5CCN(C)CC5)c(O)c4c3C2=O)NC(=O)/C(C)=C\C=C[C@H](C)[C@H](O)[C@@H](C)[C@@H](O)[C@@H](C)[C@H](OC(C)=O)[C@@H]1C`, for which the Potency was 17.8 µM (active).

For `CC(=O)O[C@H]1C[C@@H]2CC[C@@H]3[C@H](CC[C@@]4(C)[C@H]3C[C@H]([N+]3(C)CCCCC3)[C@@H]4OC(C)=O)[C@@]2(C)C[C@@H]1N1CCCCC1`, the outcome was inactive.

For the compound `C[C@H]1O[C@@H](O[C@H]2CC[C@@]3(C)[C@H](CC[C@@H]4[C@@H]3C[C@@H](O)[C@]3(C)[C@@H](C5=CC(=O)OC5)CC[C@]43O)C2)C[C@H](O)[C@@H]1O[C@H]1C[C@H](O)[C@H](O[C@H]2C[C@H](O)[C@H](O[C@@H]3O[C@H](CO)[C@@H](O)[C@H](O)[C@H]3O)[C@@H](C)O2)[C@@H](C)O1`, the result was inactive.

Turning to `CN1CCC(OC(c2ccccc2)c2ccccc2)CC1`, the result was inactive.

In the case of `CCN1CCN(C(=O)N[C@@H](C(=O)N[C@@H]2C(=O)N3C(C(=O)O)=C(CSc4nnnn4C)CS[C@H]23)c2ccc(O)cc2)C(=O)C1=O`, the Potency entry was “inactive”.

Consider `O=S(=O)(O)c1ccc(O)cc1`, for which the outcome was inactive.

Take `N[C@H](C(=O)O)[C@@H](O)c1ccc(O)c(O)c1`: the “activity change, negative = inhibition” value is -22.7% (inactive).

Turning to `O=C(Nc1ccc([N+](=O)[O-])cc1)Nc1ccc([N+](=O)[O-])cc1`, the result was inactive.

As to `CCCCc1cc2ccccc2c(OCCN(C)C)n1`, the “activity change, negative = inhibition” value was -4.84% (inactive).

`C[C@@H](O)[C@H]1C(=O)N2C(C(=O)O)=C(S[C@@H]3CN[C@H](CNS(N)(=O)=O)C3)[C@H](C)[C@H]12`: the “activity change, negative = inhibition” value is -15.3% (inactive).

In the case of `CCOC(=O)c1c(N)sc2c1CCN(Cc1ccccc1)C2`, the “activity change, negative = inhibition” value was -23.6% (inactive).

For `C=C[C@H]1CN2CC[C@H]1C[C@@H]2[C@@H](O)c1ccnc2ccc(OC)cc12`, the Potency result is “inactive”.

Turning to `COc1ccc(C(=O)c2ccccc2)c(O)c1`, the “activity change, negative = inhibition” value was -2.65% (inactive).

As to `CC[C@]12CCCN3CCc4c(n(c5ccccc45)C(=O)C1)[C@@H]32`, the “activity change, negative = inhibition” value is -6.7% (inactive).

For the compound `COc1ccc(CN(CCN(C)C)c2ncccn2)cc1`, the “activity change, negative = inhibition” value was -10.3% (inactive).

On to `O=C1[C@H](CC[C@H](O)c2ccc(F)cc2)[C@@H](c2ccc(O)cc2)N1c1ccc(F)cc1`, for which the Potency result was “inactive”.

`Cc1c[nH]c2ccccc12`: the “activity change, negative = inhibition” value is -1.21% (inactive).

On to `OC[C@H]1O[C@@H](Oc2ccc(O)cc2)[C@H](O)[C@@H](O)[C@@H]1O`, for which the “activity change, negative = inhibition” value was -14.4% (inactive).

As to `CN(Cc1ccc(C(C)(C)C)cc1)Cc1cccc2ccccc12`, the outcome was inactive.

Consider `CCN[C@@H]1C[C@H](N)[C@@H](OC2OC(CN)=CCC2N)[C@H](O)[C@H]1O[C@H]1OC[C@](C)(O)[C@H](NC)[C@H]1O` (some centres undefined), for which the outcome was “inactive [at 0.409 µM]”.

In the case of `Oc1c(Cl)cc(Cl)c(Cl)c1Cc1c(O)c(Cl)cc(Cl)c1Cl`, the Potency is 25.5 µM (active).

With `Cc1cc(NS(=O)(=O)c2ccc(N)cc2)nc(C)n1`, the outcome was inactive.
